Active and inactive are the calls of the source. How the source made its calls: active means hit-call score of the fitted dose curve at least 0.9, where 1 is the maximum; inactive means score below 0.9.
Assay: APR_HepG2_p53Act_72hr: Apredica 72-hour HepG2 Assay for p53 Activation (AID 2282923);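 further: average cellular p53 protein immunofluorescence intensity in HepG2 cells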
Conditions: high-content imaging, actives raise or lower the signal
In short: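 Imaging-based endpoint: after 72 hr compound exposure (up to 200 uM, 0.5% DMSO), fixed and permeabilized monolayers were labelled with anti-p53 antibody and imaged; signal change in either direction was fitted relative to DMSO controls.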

SMILES	outcome	AC50
O=C(O)Cc1cc(I)c(Oc2cc(I)c(O)c(I)c2)c(I)c1	inactive	
CC(=O)CC(C)(C)O		0.0395 µM (active)
CCN(CC)CCNc1ccc(CNC=O)c2sc3ccc(OC)cc3c(=O)c12	inactive	
CCCCC(CC)COC(=O)CCCCC(=O)OCc1ccccc1 (configuration not stated)	inactive	
CC#C[C@]1(O)CC[C@H]2[C@@H]3CCC4=CC(=O)CCC4=C3[C@@H](c3ccc(N(C)C)cc3)C[C@@]21C	inactive	
c1ccc2c(c1)Cc1ccccc1-2	inactive	
CCCCCCCCOC(=O)CCCCCCCCC(=O)OCCCCCCCC	inactive	

Assay: APR_HepG2_MitoMass_72hr: Apredica 72-hour HepG2 Assay for Mitochondrial Mass (AID 2282924);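 further: MitoTracker Red CMXRos stain intensity per cell imaged as mitochondrial mass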
Conditions: high-content imaging, actives raise or lower the signal
In short: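 Read-out: MitoTracker Red fluorescence intensity from automated imaging (20x, six fields per well) in human HepG2 liver cells. Dosing ran 72 hr, 0.39–200 uM, 0.5% DMSO; bidirectional curve fitting versus DMSO baseline.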

SMILES	AC50	outcome
CC(C)(C)CC(C)(C)c1ccc(O)c(-n2nc3ccccc3n2)c1	42.8 µM (active)	
CC(=O)NC1(c2cccc(F)c2)CCN(CC[C@@]2(c3ccc(Cl)c(Cl)c3)CN(c3ccccc3)C(=O)CO2)CC1		inactive
CCc1ccc(CCOc2ccc(CC3SC(=O)NC3=O)cc2)nc1 (configuration not stated)	57.6 µM (active)	
CCOC(=O)CC(O)(CC(=O)OCC)C(=O)OCC		inactive
Oc1cc2ccccc2c2ccccc12	61.3 µM (active)	
CC[C@H](C)[C@@H](C(=O)O)n1sc2ccccc2c1=O		inactive
CCCCC[C@H](O)CC(=O)CCc1ccc(O)c(OC)c1		inactive
CN1CCN(c2ccccc2/C=C2\SCCN(c3ccc(Cl)c(Cl)c3)C2=O)CC1	109 µM (active)	
Cc1oc(-c2ccccc2)nc1CCOc1ccc(C[C@H](Nc2ccccc2C(=O)c2ccccc2)C(=O)O)cc1		inactive
CCc1nn(C2CCCCC2)c2cc(C3(C#N)CCC(C(=O)O)CC3)ccc12 (configuration not stated)		inactive
CC[C@H](c1ccc(O)cc1)[C@@H](CC)c1ccc(O)cc1		inactive
N#C[C@@H]1CC(F)(F)CN1C(=O)CNC1CC2CCC(C1)N2c1ncccn1 (some centres not stated)		inactive
CCCCCCCCCCCCc1ccccc1S(=O)(=O)O	120 µM (active)	
OCCC(F)(F)C(F)(F)C(F)(F)C(F)(F)C(F)(F)C(F)(F)C(F)(F)C(F)(F)F	102 µM (active)	
C[C@@H]1C[C@H]2[C@@H]3CCC4=CC(=O)C=C[C@]4(C)[C@@]3(F)[C@@H](O)C[C@]2(C)[C@@]1(O)C(=O)COP(=O)(O)O	5.23 µM (active)	
COCC(C)O (configuration not stated)		inactive
OC1CCCCC1		inactive
O=[N+]([O-])c1ccc(O)cc1		inactive

SMILES	AC50	outcome
CC(C)(C)c1cc(C(C)(C)C)c(O)c(C(C)(C)C)c1		inactive
O=C(OCCOCCOC(=O)c1ccccc1)c1ccccc1		inactive
CCC(C)(C)C1CCC(O)CC1 (configuration not stated)		inactive
Cc1cc(CCN2CCN(c3nsc4ccccc34)CC2)cc2c1NC(=O)CC2(C)C	29 µM (active)	
c1ccc2cc3c(ccc4ccccc43)cc2c1		inactive
CCCOC(=O)c1ccc(O)cc1		inactive
CN1CCC[C@H]1c1cccnc1		inactive
NC(=O)N(O)[C@@H]1C=C[C@H](Oc2cccc(Oc3ccc(F)cc3)c2)C1		inactive
COC(=O)CCCCC(=O)OC		inactive
CC(O)CO (configuration not stated)		inactive
O=C(O)Cc1cc(I)c(Oc2cc(I)c(O)c(I)c2)c(I)c1		inactive
CC(=O)CC(C)(C)O		inactive
CCN(CC)CCNc1ccc(CNC=O)c2sc3ccc(OC)cc3c(=O)c12		inactive
CCCCC(CC)COC(=O)CCCCC(=O)OCc1ccccc1 (configuration not stated)		inactive
CC#C[C@]1(O)CC[C@H]2[C@@H]3CCC4=CC(=O)CCC4=C3[C@@H](c3ccc(N(C)C)cc3)C[C@@]21C		inactive
c1ccc2c(c1)Cc1ccccc1-2		inactive
CCCCCCCCOC(=O)CCCCCCCCC(=O)OCCCCCCCC		inactive

Assay: APR_HepG2_NuclearSize_72hr: Apredica 72-hour HepG2 Assay for Nuclear Size (AID 2282925)
Conditions: high-content imaging, actives raise or lower the signal
In short: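 Read-out: nuclear diameter from Hoechst 33342 images (ArrayScan, 20x, six fields/well), via cell-cycle image analysis. HepG2 were dosed 0.39–200 uM for 72 hr in 0.5% DMSO. Bidirectional fit relative to DMSO.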

SMILES	AC50	outcome
CC(C)(C)CC(C)(C)c1ccc(O)c(-n2nc3ccccc3n2)c1	80.4 µM (active)	
CC(=O)NC1(c2cccc(F)c2)CCN(CC[C@@]2(c3ccc(Cl)c(Cl)c3)CN(c3ccccc3)C(=O)CO2)CC1		inactive
CCc1ccc(CCOc2ccc(CC3SC(=O)NC3=O)cc2)nc1 (configuration not stated)		inactive
CCOC(=O)CC(O)(CC(=O)OCC)C(=O)OCC		inactive
Oc1cc2ccccc2c2ccccc12		inactive
CC[C@H](C)[C@@H](C(=O)O)n1sc2ccccc2c1=O		inactive
CCCCC[C@H](O)CC(=O)CCc1ccc(O)c(OC)c1		inactive
CN1CCN(c2ccccc2/C=C2\SCCN(c3ccc(Cl)c(Cl)c3)C2=O)CC1	5.01 µM (active)	
Cc1oc(-c2ccccc2)nc1CCOc1ccc(C[C@H](Nc2ccccc2C(=O)c2ccccc2)C(=O)O)cc1		inactive
CCc1nn(C2CCCCC2)c2cc(C3(C#N)CCC(C(=O)O)CC3)ccc12 (configuration not stated)		inactive
CC[C@H](c1ccc(O)cc1)[C@@H](CC)c1ccc(O)cc1		inactive
N#C[C@@H]1CC(F)(F)CN1C(=O)CNC1CC2CCC(C1)N2c1ncccn1 (some centres not stated)		inactive
CCCCCCCCCCCCc1ccccc1S(=O)(=O)O		inactive
OCCC(F)(F)C(F)(F)C(F)(F)C(F)(F)C(F)(F)C(F)(F)C(F)(F)C(F)(F)F		inactive
C[C@@H]1C[C@H]2[C@@H]3CCC4=CC(=O)C=C[C@]4(C)[C@@]3(F)[C@@H](O)C[C@]2(C)[C@@]1(O)C(=O)COP(=O)(O)O	1.84 µM (active)	
COCC(C)O (configuration not stated)		inactive
OC1CCCCC1		inactive
O=[N+]([O-])c1ccc(O)cc1		inactive

SMILES	AC50	outcome
CC(C)(C)c1cc(C(C)(C)C)c(O)c(C(C)(C)C)c1		inactive
O=C(OCCOCCOC(=O)c1ccccc1)c1ccccc1		inactive
CCC(C)(C)C1CCC(O)CC1 (configuration not stated)		inactive
Cc1cc(CCN2CCN(c3nsc4ccccc34)CC2)cc2c1NC(=O)CC2(C)C		inactive
c1ccc2cc3c(ccc4ccccc43)cc2c1		inactive
CCCOC(=O)c1ccc(O)cc1		inactive
CN1CCC[C@H]1c1cccnc1		inactive
NC(=O)N(O)[C@@H]1C=C[C@H](Oc2cccc(Oc3ccc(F)cc3)c2)C1		inactive
COC(=O)CCCCC(=O)OC		inactive
CC(O)CO (configuration not stated)		inactive
O=C(O)Cc1cc(I)c(Oc2cc(I)c(O)c(I)c2)c(I)c1		inactive
CC(=O)CC(C)(C)O		inactive
CCN(CC)CCNc1ccc(CNC=O)c2sc3ccc(OC)cc3c(=O)c12		inactive
CCCCC(CC)COC(=O)CCCCC(=O)OCc1ccccc1 (configuration not stated)		inactive
CC#C[C@]1(O)CC[C@H]2[C@@H]3CCC4=CC(=O)CCC4=C3[C@@H](c3ccc(N(C)C)cc3)C[C@@]21C		inactive
c1ccc2c(c1)Cc1ccccc1-2		inactive
CCCCCCCCOC(=O)CCCCCCCCC(=O)OCCCCCCCC		inactive
